Results: PubChem BioAssay AID651711 (Broad Institute, 2012)
Values joined by “and” are separate entries in the source; they are usually repeats but may differ in a detail not shown here. Identical values can stand only once. Hit rate of the full screen: of about 350,000 compounds, about 180 (0.051%) were called active.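 The calls were made as follows: active = mean replicate inhibition above about 25%, with every replicate also reaching it (limit read from the data, passing the limit was not always enough); inconclusive = only one of those two criteria met; inactive = neither criterion met.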 The sample as a whole holds a higher share of actives than the screen did.

molecular target: Protein disulfide-isomerase A6 (Homo sapiens) (UniProt Q15084); assay: ERp5 (PDIA6) reductase activity blockers – biochemical, turbidity, absorbance 650 nm, single point, primary screen (AID 651711); conditions: ERp5 insulin aggregation, 90 min, at 9.99 µM, stronger effect = higher value
Sequence (Q15084 whole entry, looked up): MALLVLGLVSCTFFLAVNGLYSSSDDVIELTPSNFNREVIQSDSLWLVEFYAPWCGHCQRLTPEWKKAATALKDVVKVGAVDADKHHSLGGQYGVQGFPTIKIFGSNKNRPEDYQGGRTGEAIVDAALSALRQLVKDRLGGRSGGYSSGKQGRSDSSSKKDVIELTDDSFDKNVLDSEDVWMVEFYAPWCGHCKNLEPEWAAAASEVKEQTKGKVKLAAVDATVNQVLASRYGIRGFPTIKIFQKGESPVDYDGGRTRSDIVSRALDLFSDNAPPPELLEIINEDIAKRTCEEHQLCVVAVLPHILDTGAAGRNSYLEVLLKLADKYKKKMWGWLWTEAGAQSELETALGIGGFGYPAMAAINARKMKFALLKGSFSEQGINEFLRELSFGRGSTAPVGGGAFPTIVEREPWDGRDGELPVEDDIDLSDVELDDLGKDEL

inhibition, inactive:
COc1ccc(S(=O)(=O)N(C)C[C@H]2Oc3ccc(N(C)C)cc3C(=O)N([C@@H](C)CO)C[C@@H]2C)cc1 -9.71%
CO[C@@H]1CN(C)C(=O)c2cc(NC(=O)Nc3cccc(F)c3)ccc2OC[C@H](C)N(C)C[C@@H]1C 2.15%
COCC(=O)Nc1ccc2c(c1)C(=O)N(C)[C@@H]1CC[C@H](CC(=O)NCC3CC3)O[C@@H]1CO2 7.57%
O=C(c1ccncc1)N1C[C@H]2[C@@H](c3ccccc31)[C@H](CO)N2Cc1ccc(F)cc1 -3.32%
CCCC#Cc1cnc2c(c1)C(=O)N([C@H](C)CO)C[C@@H](C)[C@@H](CN(C)C(=O)C1CCOCC1)O2 2.67%
CN1C(=O)c2cc(NC(=O)C3CCCC3)ccc2OC[C@@H]2O[C@@H](CC(=O)NCCc3ccncc3)CC[C@@H]21 -3.7%
COc1ccccc1-c1cnc2c(c1)C(=O)N([C@H](C)CO)C[C@H](C)[C@@H](CN(C)C(=O)CC1CC1)O2 -2.32%
C[C@@H]1CN([C@@H](C)CO)C(=O)Cc2cc(NC(=O)Nc3cccc4ccccc34)ccc2O[C@@H]1CN(C)CC1CCCCC1 3.82%
C[C@H](CO)N1C[C@H](C)[C@@H](CN(C)C(=O)Cc2ccncc2)Oc2ncc(C3=CCCCC3)cc2C1=O 4.38%
O=C(c1cccc(F)c1)N1CC[C@@H]2[C@@H](CO)Nc3ccc(C#Cc4cccc(F)c4)cc3[C@@H]21 -3.07%
CCOC(=O)c1c(C)[nH]c(C(=O)OCC(=O)c2ccc(OC)cc2OC)c1C -4.48%
C[C@@H]1CN([C@H](C)CO)C(=O)c2cc(NC(=O)CCCN(C)C)ccc2O[C@@H](C)CCCCO[C@@H]1CN(C)Cc1ccncc1 -3.78%
COCC(=O)Nc1ccc2c(c1)C(=O)N(C)[C@@H]1CC[C@@H](CC(=O)NCCCN(C)C)O[C@@H]1CO2 -2.7%
Cn1cnc(S(=O)(=O)N2C[C@@H](O)COC[C@H]3O[C@@H](CC(=O)NCc4ccc(F)cc4)CC[C@@H]32)c1 -0.766%
C[C@@H]1CN([C@H](C)CO)C(=O)c2cc(-c3cncnc3)cnc2O[C@@H]1CN(C)Cc1ccc(Oc2ccccc2)cc1 -1.07% and -77.5%
O=C(N[C@@H]1CC[C@H](CCn2cc(-c3ccccc3)nn2)O[C@H]1CO)c1cnccn1 19.2%
O=C(C[C@H]1CC[C@@H]2[C@H](COC[C@H](O)CN2Cc2ccccc2F)O1)NC1CCC1 -3.28%
O=C(NCC[C@H]1CC[C@@H](NC(=O)C2CCCC2)[C@@H](CO)O1)c1cc(Cl)cc(Cl)c1 -0.154%
C[C@@H]1CN([C@H](C)CO)C(=O)Cc2cc(NC(=O)CCN3CCOCC3)ccc2O[C@H]1CN(C)CC1CC1 -3.37%
O=C(Cc1cccnc1)N1CC(=O)N2[C@@H](CO)[C@H](c3ccc(C#CC4CC4)cc3)[C@@H]2C1 1.76%
C[C@@H](NC(=O)C[C@@H]1C=C[C@@H](NC(=O)CN2CCOCC2)[C@H](CO)O1)c1ccccc1 10.6%
CO[C@@H](CN(C)C(=O)c1cnccn1)[C@@H](C)CN([C@@H](C)CO)S(=O)(=O)c1ccc(Cl)cc1 0.364%
C[C@@H]1CN([C@@H](C)CO)C(=O)c2cccc(NS(=O)(=O)c3ccc(F)cc3)c2O[C@@H]1CN(C)Cc1ccc(C(=O)O)cc1 0.602%
C[C@H](CO)N1C[C@H](C)[C@H](CN(C)Cc2ccc(C(=O)O)cc2)OCc2cn(nn2)CCCC1=O -4.21%
O=C(C[C@@H]1C[C@H]2c3cc(NC(=O)NC4CCCC4)ccc3O[C@H]2[C@@H](CO)O1)NC1CCCCC1 5.32%
CN(C)C(=O)[C@@H]1[C@@H](CO)[C@@H]2Cn3c(ccc(-c4ccncc4)c3=O)[C@H]1N2C(=O)NC1CCCC1 -2.64%
COc1ccc(C#Cc2ccc([C@@H]3[C@@H](CO)N4C(=O)CN(C(=O)c5ccc(F)cc5)C[C@@H]34)cc2)cc1 6.45%
Cc1ccccc1C(=O)N[C@H](C(=O)N1CCC[C@H]1C(=O)NCc1ccccc1)C(C)C 5.11%
COc1ccc(S(=O)(=O)Nc2ccc3c(c2)C(=O)N([C@@H](C)CO)C[C@H](C)[C@H](CN(C)Cc2ccc(C(=O)O)cc2)O3)cc1 4.86%
CCC(=O)N(C)C[C@@H]1Oc2cc(-c3ccc(OC)cc3)ccc2S(=O)(=O)N([C@@H](C)CO)C[C@H]1C 0.0355%
CO[C@@H]1CN(C)C(=O)c2cc(NC(=O)c3ccccc3F)ccc2OC[C@@H](C)N(CC2CC2)C[C@H]1C -2.62%
C/C=C/c1ccc([C@H]2[C@@H](CO)N(C(=O)C3CC3)[C@@H]2CNC(=O)NC(C)C)cc1 -0.982%
C[C@H](CO)N1C[C@H](C)[C@H](CN(C)C(=O)CCC(F)(F)F)OCCCC[C@H](C)Oc2ccc(NS(=O)(=O)c3ccc(F)cc3)cc2C1=O 6.41%
C/C=C/c1ccccc1[C@H]1[C@@H](C#N)N(C(C)=O)[C@@H]1CO 0.399%
CN1C(=O)c2cc(NC(=O)C3CCOCC3)ccc2OC[C@H]2O[C@@H](CC(=O)NCC3CCCCC3)CC[C@@H]21 -1.95%
COCCNC(=O)C[C@@H]1CC[C@H]2[C@H](COc3ccc(NS(=O)(=O)c4ccc(Cl)cc4)cc3C(=O)N2C)O1 6.32%
COc1ccc(S(=O)(=O)Nc2ccc3c(c2)C(=O)N([C@@H](C)CO)C[C@H](C)[C@H](CN(C)Cc2ccc(C(=O)O)cc2)OCCCC[C@@H](C)O3)cc1 -3.93%
CN(C)CC(=O)Nc1ccc2c(c1)[C@H]1C[C@H](CC(=O)NCc3ccccn3)O[C@@H](CO)[C@H]1O2 -3.52%
Cc1ccc(S(=O)(=O)Nc2ccc3c(c2)C(=O)N([C@@H](C)CO)C[C@H](C)[C@H](CN(C)C(=O)Nc2ccc(C(F)(F)F)cc2)O3)cc1 -3.11%
COC(=O)[C@]12C[C@H](CC(=O)NCc3ccccc3)C(=O)N(CCC3=CCCCC3)C1=C[C@H](C(C)(C)C)O[C@@H]2C 15.6%
C[C@H]1CN([C@@H](C)CO)C(=O)c2cccc(NC(=O)Nc3ccc(F)cc3)c2O[C@@H]1CN(C)C(=O)Nc1ccc2c(c1)OCO2 4.97%
CC(C)NC(=O)N1CC2(C1)[C@H](c1ccccc1)[C@H](CO)N2C(=O)C1CCOCC1 0.292%
